Test results published in PubChem BioAssay AID463173 (ICCB-Longwood Screening Facility, Harvard Medical School, 2010).
About 4,300 (8.3%) of roughly 52,000 compounds were called active. Shown is part of a subset that was picked to be rich in actives. Unmarked numbers belong to inactive results. No stated cut-off is given here; in the data, active means survival mostly below about 52% (no sharp cut-off); inactive means mostly above about 56%.

System: DeltatarO mutant
Assay: growth inhibition of S. aureus wild type versus tarO mutant, primary screen, teichoic acid synthesis inhibitors, RN4220, OD600 (AID 463173)
Settings: OD600, 18 h, stronger effect = lower value, screened at 18.75 µg/mL (by protocol)

| SMILES | survival |
| --- | --- |
| COc1ccc(OC)c(C2c3c(-c4ccc(Br)cc4)n[nH]c3C(=O)N2c2ccc(Cl)cc2)c1 (configuration not stated) | 89% |
| CCOC(=O)c1c(NC(=O)c2ccc(S(=O)(=O)N(CC(C)C)CC(C)C)cc2)sc2c1CCN(C(=O)OCC)C2 | 124% |
| Cc1ccc(-c2cc(C(F)(F)F)n3nc(C(=O)Nc4sc5c(c4C#N)CCC(C)C5)cc3n2)cc1 (configuration not stated) | 95% |
| Cc1cccc(-c2nc(CSc3nncn4c3cc3sccc34)c(C)o2)c1 | 75% |
| Cc1ccccc1-c1nnc(SCC(=O)N2CCCCC2)o1 | 64% |
| COc1cccc(N2CCN(C(=O)c3cnc4c(-c5ccc(F)cc5)c(C)nn4c3C)CC2)c1 | -5% (active) |
| COc1ccccc1N1CCN(C(=O)c2cc(-c3ccc(F)cc3)on2)CC1 | 46% |
| O=c1c2ccc(N3CCOCC3)c3cccc(c32)c2nc3ccccc3n12 | 90% |
| Cc1ccc(-n2nc(C)c(C(=O)NCCCN3CCN(c4cccc(Cl)c4)CC3)c2-n2cccc2)cc1 | 0% (active) |
| Cc1ccc2c(=O)c(C(=O)c3ccc(F)cc3)cn(CC(=O)NCc3ccccc3)c2n1 | 82% |
| Cc1ccc(C(=O)CSc2nc3cc(C(=O)NC4CCCC4)ccc3c(=O)n2CC2CCCO2)c(C)c1 (configuration not stated) | 91% |
| COc1ccc(OC(=O)CSc2nnc(-c3ccc(F)cc3)o2)cc1 | 109% |
| CCc1ccc(CNC(=O)C2CCN(C(=O)N3CC(CC)Oc4ccc(C)cc43)CC2)cc1 (configuration not stated) | 55% |
| COC(=O)c1ccccc1NC(=O)CCC(=O)N1CCOc2ccccc21 | 65% |
| Cc1ccc(C)c(NC(=O)CSc2nnc(C)n3c2cc2occc23)c1 | 66% |
| O=S(=O)(c1ccc(F)cc1)N(Cc1nc(-c2ccc(Cl)cc2)no1)C1CCCCC1 | 76% |
| O=C(Cc1ccc(NC(=O)N2CCCCc3ccccc32)cc1)Nc1ccccc1Br | 73% |
| Cc1ccc(-c2nc3c(cnn3-c3ccccc3)c(=O)n2-c2ccc(Cl)cc2)cc1 | 44% (active) |
| COc1cc(NC(=O)c2cc3c(=O)n(Cc4cccs4)ccc3nc2C)cc(OC)c1OC | 0% (active) |
| COc1ccc(C(=O)NCC(c2cccnc2)N2CCc3ccccc3C2)cc1 (configuration not stated) | 77% |
| CC(C)OCCCn1c(SCC(N)=O)nc2c(sc3ccccc32)c1=O | 92% |
| O=C(Nc1ccccc1O)c1csc2c1CCCC2 | 80% |
| CCOC(=O)c1c(S(=O)(=O)NCC(=O)N2CCN(c3cccc(Cl)c3)CC2)c(C)n(C)c1C | 86% |
| O=c1cc(COc2ccccc2Cl)nc2scc(-c3ccccc3)n12 | 81% |
| Cc1ccc(S(=O)(=O)N(CC(=O)NCCSc2ccc(Cl)cc2)c2cccc(Cl)c2)cc1 | 112% |
| CC(C)Nc1nc(Cl)nc(NNC(=O)C(C)Oc2ccccc2)n1 (configuration not stated) | 93% |
| O=C(CSc1nc(-c2cccs2)nc2cc(=O)[nH]n12)Nc1cccc(C(F)(F)F)c1 | 94% |
